Source: PubChem
TDP1 cell noCPT = qHTS for Inhibitors of human tyrosyl-DNA phosphodiesterase 1 (TDP1): qHTS in cells in absence of CPT. DT40 Tdp1-/- hTDP1 cells, no CPT, ATP luminescence, 48 h. hit rate 15% among 420,000. Potency, µM (doses to about 46.2 µM), hits mostly inhibitors; note: nearly all actives have a fitted effect of over 55% in size
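Compound effects on proliferation are scored in DT40 Tdp1-/-;hTDP1 cells in the absence of CPT. ATP levels (CellTiter-Glo luminescence) are recorded after a ≥48 hr, 37 °C incubation.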
ClpP mod = qHTS Assay for Activators of ClpP. ATP-dependent Clp protease proteolytic subunit (Bacillus subtilis (strain 168)), P80244. purified B. subtilis ClpP, FRET peptide cleavage, 20 min. Potency, µM (doses to about 57.5 µM). hit rate 1.9% among 340,000. AID 651965, 2013; active = well fitted falling curve with a large enough effect; inconclusive = small, poorly fitted or top-dose-only effect; inactive = no such curve, though single readings can be large or run the other way; note: the source files actives as falling curves though it sought activators and does not explain the sign; nearly all actives have a fitted effect of over 65% in size
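Buffer: 100 mM Tris/HCl pH8, 100 mM KCl, 0.05% low protease BSA, 2.5% glycerol, 0.01% Tween-20. ClpP 10 microg/mL final; 20 min RT; delta FRET normalized to ADEP and DMSO controls.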
DT40 TDP1 CPT = qHTS for Inhibitors of human tyrosyl-DNA phosphodiesterase 1 (TDP1): qHTS in cells in presence of CPT | chicken DT40 Tdp1-/-;hTDP1 cells + 20 nM CPT, ATP luminescence, 48 h | Potency, µM (titrated, usually from 46.2 µM), hits mostly inhibitors | hit rate 12% among 420,000; note: nearly all actives have a fitted effect of over 55% in size
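Chicken DT40 Tdp1-/- cells stably complemented with human TDP1 were seeded at 400 cells/well in medium containing 20 nM camptothecin, exposed to pin-transferred compounds, and grown at 37 °C for at least 48 hr. Viability was read as ATP luminescence.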
TDP1 block = qHTS Assay for Inhibitors of Tyrosyl-DNA Phosphodiesterase (TDP1) | recombinant TDP1, AlphaScreen DNA substrate cleavage | Potency, µM (titrated, usually from 130 µM), most hits filed as inhibitors | hit rate 0.28% among 350,000 | AID 485290, 2010; note: nearly all actives have a fitted effect of over 40% in size
Target sequence (Q9NUW8 whole entry, looked up): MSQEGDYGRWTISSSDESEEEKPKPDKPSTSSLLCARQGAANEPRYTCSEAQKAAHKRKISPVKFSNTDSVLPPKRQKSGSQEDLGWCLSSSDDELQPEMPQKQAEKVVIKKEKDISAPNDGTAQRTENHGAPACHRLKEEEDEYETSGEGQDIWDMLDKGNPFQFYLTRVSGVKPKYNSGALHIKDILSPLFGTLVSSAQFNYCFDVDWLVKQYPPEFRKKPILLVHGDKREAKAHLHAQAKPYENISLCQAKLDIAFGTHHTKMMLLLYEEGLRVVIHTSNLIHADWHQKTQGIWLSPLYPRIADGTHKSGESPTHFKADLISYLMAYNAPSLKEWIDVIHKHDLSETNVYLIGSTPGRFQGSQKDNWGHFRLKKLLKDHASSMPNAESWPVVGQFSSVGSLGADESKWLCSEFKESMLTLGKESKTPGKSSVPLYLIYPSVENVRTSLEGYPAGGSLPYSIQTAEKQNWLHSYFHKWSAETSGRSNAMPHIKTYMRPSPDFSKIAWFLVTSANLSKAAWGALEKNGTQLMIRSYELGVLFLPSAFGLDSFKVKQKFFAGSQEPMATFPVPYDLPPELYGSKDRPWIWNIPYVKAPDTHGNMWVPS
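Compounds were preincubated with Tdp1 (1 nM final) for 15 min at room temperature before substrate (15 nM final) started a 5 min reaction; beads (10 ug/ml final) were then added for 10 min before AlphaScreen detection.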
Each line names hits and unclear results; the compound was inactive in the other large screens. Only some compounds are listed: those with a hit (about 17% of all), similar ones and a draw of the others. Unless noted, calls come from the whole dose curve; as a rule, active = well fitted curve in the direction sought with a large enough effect; inconclusive = small, poorly fitted or top-dose-only effect, or another doubt; inactive = no such curve, though single readings can be large; an effect the other way counts as inactive or inconclusive.

COc1ccc(OC)c(C(=O)N2CCC(n3nccc3NC(=O)CC(C)C)CC2)c1	none
O=C(c1[nH]c(C(F)(F)F)nc1-c1ccccc1)N1CCN(c2cccc(C(F)(F)F)n2)CC1	TDP1 cell noCPT 4.6µM, DT40 TDP1 CPT 4.6µM (no result: TDP1 block)
COC(=O)c1sccc1-c1ccc(/C=N/OCc2c(Cl)cccc2Cl)o1	ClpP mod 5µM
CCSc1nc2ccccc2n1C(=O)/C=C\c1ccc(OC)c(OC)c1	TDP1 cell noCPT 5.2µM, DT40 TDP1 CPT 4.6µM
CCc1nn(CC(=O)Nc2ccc(NC(C)=O)cc2)c(=O)c2cc3sccc3n12	none
COc1ccccc1CNC(=O)C(=O)NCC(c1cccs1)S(=O)(=O)c1ccc(F)cc1 (stereo unspecified)	TDP1 cell noCPT inconclusive, DT40 TDP1 CPT inconclusive
O=C(Nc1cccc(C(F)(F)F)c1)Nc1nnc(N2CCCCCC2)s1	TDP1 cell noCPT 5.8µM, DT40 TDP1 CPT inconclusive
COc1ccccc1NC(C)C(=O)c1c(C)[nH]c2ccccc12 (stereo unspecified)	TDP1 cell noCPT inconclusive (no result: TDP1 block)
O=c1c2c(nc3nc(NCc4ccc(Cl)cc4)[nH]n13)CCC2	none (no result: ClpP mod)
CCN1CCN(C(=O)c2ccc(N3CC4CC(C3)c3cccc(=O)n3C4)c([N+](=O)[O-])c2)CC1 (stereo unspecified)	none (no result: ClpP mod)
Cc1cc(/C=N/NC(=O)c2ccncc2)c(C)n1-c1ccccc1	none (no result: ClpP mod)
Cc1cccc(OCC(=O)Nc2ccc(N3CCCC3)cc2)c1C	TDP1 cell noCPT inconclusive
O=C1N=C(N2CCOCC2)S/C1=C/c1cc2c(cc1[N+](=O)[O-])OCO2	TDP1 cell noCPT 13µM, DT40 TDP1 CPT 12µM (no result: ClpP mod)
CCCCCCCCCCCCC/C=C/[C@@H](O)[C@H](CO)NC(=O)CCCCCCC	none (no result: ClpP mod)
COc1ccc(Cc2nnc(NC(=O)c3ccccc3Cl)s2)cc1OC	none (no result: TDP1 block)
Cn1c(=S)c2[nH]c(SCC3CCCO3)nc2n(C)c1=O (stereo unspecified)	TDP1 cell noCPT 1.16µM, DT40 TDP1 CPT 1.3µM (no result: TDP1 block)
CCN1CCN(c2ncnc3c2c(-c2ccccc2)cn3-c2ccc(F)cc2)CC1	TDP1 cell noCPT inconclusive, DT40 TDP1 CPT inconclusive (no result: ClpP mod)
Cc1cccc(OCc2n[nH]c(=S)n2-c2ccccc2)c1	none
Cc1ccc(CN(C)C(=O)C2CCN(C(=O)Nc3ccccc3)CC2)o1	none (no result: ClpP mod)
CCNC(COC(=O)c1ccc([N+](=O)[O-])cc1)C1CCCCC1 (stereo unspecified)	TDP1 cell noCPT inconclusive, DT40 TDP1 CPT inconclusive (no result: TDP1 block)
CC1(C)Cc2c(C#N)c(N3CCN(C(=O)c4ccccc4Cl)CC3)nc(-c3ccco3)c2CS1	TDP1 cell noCPT inconclusive, ClpP mod 28.2µM, DT40 TDP1 CPT inconclusive
CCOC1=C2CN(S(=O)(=O)c3ccc(C)cc3)[C@H](c3cccc4ccccc34)C[C@H]2[C@H]2C(=O)N(c3ccccc3)C(=O)[C@H]2C1	none (no result: TDP1 block)
COc1ccc(C2=Cc3ccccc3C(CC(=O)C3CC3)N2c2ccc(-c3cc(OC)c(OC)c(OC)c3)cc2)cc1 (stereo unspecified)	none (no result: TDP1 block)
CCCN(C(=O)c1cc2c(s1)-c1ccccc1SC2)c1ccccc1F	TDP1 cell noCPT 16µM, ClpP mod 32µM, DT40 TDP1 CPT inconclusive
Cc1ccc(-n2ccnc2SCC(=O)N(CC(C)C)C2CCS(=O)(=O)C2)c(C)c1 (stereo unspecified)	TDP1 cell noCPT 18µM, DT40 TDP1 CPT inconclusive
COc1ccc(OC)c(S(=O)(=O)N2CCC(n3c(C)nc4cccnc43)CC2)c1	DT40 TDP1 CPT inconclusive
COc1nccnc1NS(=O)(=O)c1ccc(N=Cc2c(C)[nH]n(-c3ccc(C)c(C)c3)c2=O)cc1	TDP1 cell noCPT 9.2µM, DT40 TDP1 CPT 8.2µM
O=C(CSc1n[nH]c(-c2ccncc2)n1)Nc1ccccc1	none (no result: ClpP mod)
C#CCSc1nnc(-c2sc(-c3ccccc3)nc2C)n1C	ClpP mod 17.8µM, DT40 TDP1 CPT inconclusive
COc1ccc(CCN2CN(S(=O)(=O)c3ccc(C)cc3)c3nc4ccccc4nc32)cc1OC	TDP1 cell noCPT inconclusive, DT40 TDP1 CPT 23µM
Cc1ccccc1Nc1c([N+](=O)[O-])cncc1[N+](=O)[O-]	TDP1 cell noCPT 15µM, DT40 TDP1 CPT inconclusive (no result: ClpP mod)
COCc1c(C(=O)N2CCC(N3CCCCC3)CC2)cnn1-c1ncc(C)c(-c2cccs2)n1	none (no result: ClpP mod, TDP1 block)
CCCNC(=S)N1CCC(NC(=O)C2CCCCC2)CC1	TDP1 cell noCPT inconclusive, DT40 TDP1 CPT 16µM
COc1ccc(-c2nnc(CSc3nc4ccccc4c(=O)n3CC3CCCO3)o2)cc1OC (stereo unspecified)	TDP1 cell noCPT 23µM, DT40 TDP1 CPT inconclusive (no result: ClpP mod, TDP1 block)
NC(=O)c1c(N)sc2c1CCCC2	none
CCC(CC)C(=O)N(C)c1c(C)nc2c(OCc3ccc(Cl)cc3Cl)cccn12	TDP1 cell noCPT 3.7µM, DT40 TDP1 CPT 4.6µM (no result: TDP1 block)
CCN(CC)S(=O)(=O)c1ccc(N/N=C/c2ccc(O)cc2O)nc1	TDP1 cell noCPT 5.8µM, DT40 TDP1 CPT 4.6µM
Cc1[nH]n2c(=O)c3c(nc2c1-c1cccc2ccccc12)CCC3	TDP1 cell noCPT inconclusive, ClpP mod inconclusive, DT40 TDP1 CPT inconclusive
CCOc1ccc(N(CC(=O)Nc2ccccc2CC)S(=O)(=O)c2c(C)[nH]c(=O)[nH]c2=O)cc1	none
Cc1ccc2[nH]c3c(N4CCN(Cc5ccc6c(c5)OCO6)CC4)ncnc3c2c1	none (no result: TDP1 cell noCPT, ClpP mod, DT40 TDP1 CPT)
C=CCN(c1ccccc1)S(=O)(=O)c1cccc(C(=O)NCC(c2ccc(OC)cc2)N2CCCCC2)c1 (stereo unspecified)	TDP1 cell noCPT 5.8µM, DT40 TDP1 CPT 5.8µM
O=c1[nH]c(=O)n(-c2ccccc2)c2c1C(C(F)(F)F)(C(F)(F)F)N=C(C1CCCCC1)N2	TDP1 cell noCPT 23µM, DT40 TDP1 CPT inconclusive
C=CCNCc1cccn1-c1sc2c(c1C#N)CCCC2	TDP1 cell noCPT 21µM, DT40 TDP1 CPT 21µM
Cc1ccc(-n2c(O)c(/C=N/Nc3ccc(S(=O)(=O)N4CCOCC4)cc3[N+](=O)[O-])c3ccccc3c2=O)c(C)c1	TDP1 cell noCPT 11.6µM, DT40 TDP1 CPT 20.6µM
Cc1ccc(S(=O)(=O)N2CCOCC2)cc1NC(=O)CNCc1ccc(Cl)cc1Cl	TDP1 cell noCPT 16µM, DT40 TDP1 CPT inconclusive
COc1ccc(COc2cc(-c3cccc(OC)c3)nc3ccc(NC(=O)c4cccnc4)cc23)cc1	TDP1 cell noCPT inconclusive, ClpP mod inconclusive, DT40 TDP1 CPT inconclusive
O=C(Nc1ccccc1)Nc1ccc(Oc2cccnc2)nc1	TDP1 cell noCPT 16µM, DT40 TDP1 CPT inconclusive
O=C(CN1C(=O)C(=O)c2ccccc21)c1ccccc1	TDP1 cell noCPT 4.11µM, DT40 TDP1 CPT 18.4µM (no result: TDP1 block)
O=C(OCc1ccccc1)[C@@H]1COC(c2ccc(Br)cc2)=N1	none (no result: TDP1 cell noCPT, ClpP mod, DT40 TDP1 CPT)
Brc1cc2c(cc1/C=N/Nc1nc3ccccc3s1)OCO2	TDP1 cell noCPT inconclusive, DT40 TDP1 CPT 14.6µM
O=C(c1ccc(F)cc1)C1CCN(C(=S)Nc2ccc(F)cc2)CC1	TDP1 cell noCPT 15µM, DT40 TDP1 CPT inconclusive (no result: TDP1 block)
CCc1ccc(N2C(=O)CN(Cc3cccs3)C2=S)cc1	none
COC(=O)[C@@H](c1ccccc1Cl)N1CCc2sccc2C1	TDP1 cell noCPT inconclusive, DT40 TDP1 CPT inconclusive (no result: ClpP mod)
